# Bioassay records (PubChem)
# hcGAS lum: blocks human cGAS activity | inhibition, % at 12.5 µM | 0.081% of 290,000 active | recombinant h-cGAS, ATP depletion, Kinase-Glo luminescence;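 note: 0% = vehicle reaction and 100% = reaction without DNA for no activity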
# Target sequence (Q8N884 whole entry, looked up): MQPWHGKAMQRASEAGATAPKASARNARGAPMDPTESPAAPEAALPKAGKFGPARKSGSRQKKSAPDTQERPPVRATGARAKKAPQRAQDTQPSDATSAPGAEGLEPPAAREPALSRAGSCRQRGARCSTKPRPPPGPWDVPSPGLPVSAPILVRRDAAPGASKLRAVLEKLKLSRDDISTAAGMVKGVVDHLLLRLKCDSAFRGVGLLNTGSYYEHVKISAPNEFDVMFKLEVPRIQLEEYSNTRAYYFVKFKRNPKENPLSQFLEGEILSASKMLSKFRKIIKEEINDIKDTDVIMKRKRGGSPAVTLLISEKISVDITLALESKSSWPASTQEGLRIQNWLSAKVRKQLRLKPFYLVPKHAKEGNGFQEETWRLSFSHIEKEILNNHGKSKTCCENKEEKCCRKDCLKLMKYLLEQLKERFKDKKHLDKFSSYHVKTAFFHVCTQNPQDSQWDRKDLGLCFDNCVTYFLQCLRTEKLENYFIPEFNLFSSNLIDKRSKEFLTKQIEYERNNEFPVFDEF
# NPYLR7 ag: activates Aedes aegypti NPYLR7 receptor. HEK293T NPYLR7/Galpha15, GCaMP6s calcium fluorescence. activation, % at 10 µM. 0.15% of 270,000 active. AID 1259423; in the data active = activation above about 40%;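 note: 0% = vehicle and 100% = reference agonist at the receptor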
# mcGAS lum: blocks mouse cGAS activity; 0.15% of 160,000 active; recombinant cGAS, Kinase-Glo ATP depletion luminescence; AID 1259399; inhibition, % at 12.5 µM;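 note: 0% = negative control wells and 100% = reference inhibitor with no enzyme activity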
# The depositor's hits bear a star; nt = no result shown; + = active, no number; ! = not confirmed by another sample. Hits are enriched below; roughly 0.3% of the tested compounds scored in any of these assays. Cut-off read from the data, not from the text of the source, unless noted: active = inhibition above about 40%; inactive = the rest.
SMILES,hcGAS lum,NPYLR7 ag,mcGAS lum
CC(C)CNC(=O)CN(C)C(=O)c1csc(Nc2cc(Cl)ccc2Cl)n1,165.6*,2.7,nt
O=C(c1ccccc1)c1ccc2c3c(cccc13)C(=O)N(c1ccccc1)C2=O,3.9,-15.3,0.8
O=c1c(C=NC2CC2)c(-c2ccccc2)[nH]n1-c1nc2ccccc2s1,59.5*,2.9,3.1
COc1ccccc1NC(=O)Cn1c(-c2ccoc2)nc(C)c1C,-2.8,9.2,nt
Cc1ccc(OCCNC(=O)N2CCN(S(=O)(=O)c3ccccc3Cl)CC2)c(C)c1,-10.9,46.1*,-8.3
Cc1cc(N2CCN(c3cccc(C(F)(F)F)c3)CC2)nc(SCc2ccc(C(=O)O)o2)n1,-1.9,8.4,-4.0
CN1C(=S)N(CCCN2CCOCC2)C(=O)/C1=C/c1ccc(N(C)C)cc1,-7.9,59.8*,-9.0
Cc1nc(-c2ccc(C(F)(F)F)cc2)nc(N2CCN(C(=O)COc3ccc(Cl)cc3)CC2)c1C(C)C,-15.0,-1.1,-3.1
Cc1c(Cl)cccc1NC(=O)C(C#N)C(=O)COc1ccc(F)cc1 (stereo unspecified),-2.7,22.3,-14.7
CCc1cc(NC(=O)N(C)Cc2ncc(CC)s2)n(C)n1,-16.7,-0.6,-6.5
O=C(NCc1n[nH]c(=S)n1-c1ccc(Br)cc1)c1ccccc1C(F)(F)F,0.8,-3.7,-2.4
CC(=O)c1[nH]c(C)c(C(=O)N2CCC(c3cc(C(C)C)n[nH]3)CC2)c1C,-2.9,1.0,nt
Cc1nc2nc(-c3cc(Cl)ccc3O)cc(C(=O)O)c2[nH]1,9.0,-1.6,51.3*
Cn1nc(C(C)(C)C)cc1C(=O)NC(C)(C)Cc1c[nH]c2ccccc12,-5.3,0.4,-5.6
O=S(=O)(c1ccccc1)c1cnc2ccccc2c1Nc1ccccc1,-4.6,2.7,-3.9
CCOC(=O)c1[nH]c2c([N+](=O)[O-])cc(OCC)cc2c1CCN1C(=O)c2ccccc2C1=O,-1.6,-7.3,69.5*
CC(Cn1ccnc1)NC(=O)NCC(C)(C)c1ccccc1F (stereo unspecified),43.4*,0.0,nt
NC(=NCCCCCCN=C(N)N=C(N)Nc1ccc(Cl)cc1)N=C(N)Nc1ccc(Cl)cc1,-3.8,70.4*!,-3.6
CCOc1cc(/C=C2/C(=N)N3C=CSC3=NC2=O)cc(Br)c1OC(=O)c1ccco1,-1.0,-1.2,5.0
N#Cc1cc(C(=O)c2cc(Cl)cc(Cl)c2O)cn(-c2nccs2)c1=O,-0.5,135.3*,nt
CCCCOC(=O)C1=C(C)N(C)C(=O)NC1c1ccc(C(=O)OC)cc1 (stereo unspecified),-3.2,3.7,nt
CCOC(=O)N1CCN(c2ccc(/C=C(\C#N)c3nc4ccccc4[nH]3)o2)CC1,-6.8,102.5*,nt
CCC(C)NC(=O)CN(C)C(=O)c1csc(Nc2cccc(C(F)(F)F)c2)n1 (stereo unspecified),-8.6,nt,-5.6
Cc1ccc(/C=C2\SC(=S)N(C(C(=O)O)C(C)C)C2=O)cc1 (stereo unspecified),-1.1,-5.6,7.1
O=C1NC(=S)SC1=Cc1c(F)cccc1F,41.6*,-10.0,nt
SMILES,hcGAS lum,NPYLR7 ag,mcGAS lum
CN1C(=S)N(c2ccc3c(c2)CCC3)C(=O)/C1=C\c1ccncc1,-2.0,41.1*,-3.5
CCn1c(-c2ccccc2OC)nn(CN2CCc3sccc3C2)c1=S,-6.9,-1.5,nt
CCCn1c(C)cc(C(=O)CN2C(=O)NC(Cc3ccccc3)C2=O)c1C (stereo unspecified),-18.5,17.7,-2.1
COc1cccc(-c2csc(-n3nc(C)cc3NC(=O)CC(C)C)n2)c1,-2.1,-3.1,-6.8
Cn1c(=O)c2c(ncn2CC(=O)Nc2ccnn2Cc2cccs2)n(C)c1=O,-4.3,9.6,nt
COc1cc(OC)cc(C(=O)N2CCN(C(C(=O)Nc3ccc(NC(C)=O)cc3)C3CCCC3)CC2)c1 (stereo unspecified),-5.7,59.6*,-5.3
COc1cccc(C(=O)N(CC(=O)N2CCc3sccc3C2c2ccc(Cl)cc2Cl)CC2CCCO2)c1 (stereo unspecified),-1.9,6.5,-3.1
Cc1ccccc1-n1ncc2c(C)nn(CC(=O)N3CCN(c4ccccc4)CC3)c(=O)c21,-1.9,5.2,nt
CCOC(=O)c1nn(CCC(F)(F)F)c2c1CN(C(=O)c1cc3ccccc3cn1)CC2,-6.0,15.2,-6.1
Cc1nc(SCc2cccc(C(=O)NCC3CCCO3)c2)nc(N2CCN(C/C=C/c3ccccc3)CC2)c1C (stereo unspecified),4.9,4.3,-1.5
CC(C)(C)c1cc2nc(C(=O)N3CCc4ccccc4C3)cc(-c3ccccc3F)n2n1,1.1,-13.0,1.3
NC(=O)CN1c2cccc3cccc(c23)S1(=O)=O,3.9,106.0*,nt
COc1cccc(CN(Cc2ccc(F)cc2)CC(O)COc2ccccc2)c1 (stereo unspecified),-4.2,38.8,76.3*
NC(=O)c1cc(-c2ccccc2)sc1NC(=O)CCl,3.7,-7.9,81.5*
CN(Cc1ccc(Br)s1)c1cc(C(N)=O)ccn1,-14.0,2.5,nt
O=C(OC1(C2CC2)CC1)c1cccc(C(=O)N2CCCC2)n1,-9.0,4.1,nt
Nc1nc(Nc2ccccc2)nc2c1ncn2[C@@H]1O[C@H](CO)[C@H](O)C1O (stereo partly specified),-0.5,0.2,-5.6
COc1cc(C(=O)C=Cc2ccc(OC(F)F)cc2)ccc1O,-0.5,-5.6,34.7
COc1ccc(C=CC(=O)c2ccc(C)o2)cc1OC,-2.9,3.5,nt
CCC1=NOC(CNC(=O)c2cnn3ccn(C)c23)C1 (stereo unspecified),4.0,-1.1,1.4
COc1ccc(/C=C2\SC(=S)N(c3ccc(C(=O)O)cc3)C2=O)cc1OC,4.7,-3.8,-6.6
CCN1C(=Cc2cc(C)[n+](C3CCCCC3)c(C)c2)Sc2ccccc21,0.9,265.9*,nt
O=C1/C(=C/N2CCC3(CC2)OCCO3)Oc2cc(O)ccc21,-7.3,-5.9,-11.9
O=C(CC1CSc2nccc(=O)n21)NCc1cccs1 (stereo unspecified),-4.6,-2.2,nt
CCCN=Cc1c(-c2ccccc2)[nH]n(-c2nc3ccccc3s2)c1=O,54.1*,1.9,-2.5
SMILES,hcGAS lum,NPYLR7 ag,mcGAS lum
Cc1cc(O)c(CN2CCN(CCO)CC2)c2c1C(=O)/C(=C/c1ccc(F)cc1)O2,-6.6,14.7,-7.4
Fc1cc(F)cc(C2C=C(c3ccco3)Nc3ncnn32)c1 (stereo unspecified),7.6,77.9*,nt
Cc1nc(NC(=O)CNC(=O)Cc2cccc(F)c2)sc1SCC#N,-8.7,15.1,nt
Cc1cc(NC2CC3CC2C2CCCC32)nc(C)n1 (stereo unspecified),-0.8,1.4,nt
O=C(c1cccnc1Cl)N1CCOC(COCc2ccccc2F)C1 (stereo unspecified),-5.2,51.3*,-7.6
CC(=O)c1c(C)[nH]c(C(=O)Cn2cc(C(F)(F)F)cc(Cl)c2=O)c1C,73.8*,-2.0,-1.8
CCOc1cccc(C=C2Oc3cc(O)ccc3C2=O)c1OC,-3.6,69.7*,nt
CCC(CC)C(=O)N(Cc1cc(NC(=O)C(C)C)ccc1N(C)C)C(C)c1ccccc1 (stereo unspecified),-8.3,13.4,-3.6
CC(Sc1nnc(C2CC2)n1C1CC1)C(=O)NC12CC3CC(CC(C3)C1)C2 (stereo unspecified),-7.6,-1.2,nt
CC(C)(C)NN=Cc1cc(Br)c(O)c(Br)c1,7.0,4.2,75.4*
COC(=O)c1nc2n(n1)-c1ccccc1S(=O)(=O)N2,57.0*,12.9,nt
COc1cccc(CN(C)Cc2nc3ccc(Cl)cc3c(=O)[nH]2)c1,1.1,-10.9,nt
CC(C)CN1C(=O)C(=Cc2c(N3CCN(CCO)CC3)nc3ccccn3c2=O)SC1=S,-3.6,79.0*,-5.1
N#CC1C(=N)Oc2cc(O)ccc2C1c1ccc(Br)cc1 (stereo unspecified),-1.8,0.1,nt
COc1cc(/C=C2\SC(=S)N(c3cccc(C(=O)O)c3)C2=O)ccc1O,-11.1,52.3*,-5.5
